Screens as filed in PubChem BioAssay.
CYP2C9 inh: blockers of cytochrome P450 2C9 activity – biochemical, luminescence, ADME assay, primary screen; hit rate 20% among 96,000; P11712; CYP2C9 Supersomes, luciferin-H conversion; inhibition, % at 5 µM;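 active means blocking of liver enzyme CYP2C9 beyond about 50% at 5 µM, limit read from the data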
Target sequence (P11712 whole entry, looked up): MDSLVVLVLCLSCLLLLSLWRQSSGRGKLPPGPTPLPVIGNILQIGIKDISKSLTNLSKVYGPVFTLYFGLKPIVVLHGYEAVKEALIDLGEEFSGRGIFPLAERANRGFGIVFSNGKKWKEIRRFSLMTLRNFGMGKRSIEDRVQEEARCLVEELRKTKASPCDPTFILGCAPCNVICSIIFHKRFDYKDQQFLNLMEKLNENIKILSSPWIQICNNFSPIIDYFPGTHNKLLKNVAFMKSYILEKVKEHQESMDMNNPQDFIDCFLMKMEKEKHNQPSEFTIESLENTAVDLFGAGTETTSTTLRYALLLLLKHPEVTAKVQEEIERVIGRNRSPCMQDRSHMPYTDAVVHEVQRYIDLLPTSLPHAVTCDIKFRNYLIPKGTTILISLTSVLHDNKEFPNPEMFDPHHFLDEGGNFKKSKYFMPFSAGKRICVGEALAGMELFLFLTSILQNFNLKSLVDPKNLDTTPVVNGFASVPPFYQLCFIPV
CYP2C9 act: human CYP2C9 activators, primary screen, biochemical, luminescence | recombinant CYP2C9, luciferin-H conversion; active compounds read high; factor 1 = untreated enzyme, 0 = blocked | Cytochrome P450 2C9 (Homo sapiens), P11712 | activation factor at 5 µM | hit rate 1.4% among 96,000;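 active means activation factor of 2 or more for CYP2C9 at a 5 µM dose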;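 further: 0 = sulfaphenazole-blocked wells and 1 = vehicle-only wells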
CYP2C19 inh: blockers of cytochrome P450 2C19 activity – biochemical, luminescence, ADME assay, primary screen. P33261. CYP2C19 Supersomes, luciferin-H EGE luminescence, 30 min. inhibition, % at 5 µM. hit rate 21% among 96,000;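 active means CYP2C19 inhibition above a set limit at 5 µM in the primary screen, cut at about 50% in these data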;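 further: plate controls were negative control wells for no effect and 2.5 mM tranylcypromine positive control for full effect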
CYP2C19 activ: human CYP2C19 activators, primary screen, biochemical, luminescence | Cytochrome P450 2C19 (Homo sapiens), P33261 | recombinant CYP2C19, luciferin-H EGE luminescence; active compounds read high; 0 = fully inhibited enzyme, 1 = untreated enzyme | activation factor at 5 µM | 96,000 tested, under 10 active | AID 1025, 2008;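 active means activation factor of at least 2 at 5 µM in the primary screen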;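 further: 0 = wells with 2.5 mM tranylcypromine and 1 = vehicle-only wells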
* hit, by the source's call. Hits are enriched below; roughly 31% of the tested compounds scored in any of these assays.

What do the screens show for `CCCCCOc1ccc(C(=O)NCC(=O)NCC(=O)OCC)cc1`?
CYP2C9 inh: -25.5; CYP2C9 act: 1.3; CYP2C19 inh: -20.3; CYP2C19 activ: 1.2

What do the screens show for `COCCN(C(=O)c1csnn1)C(C(=O)NC(C)(C)C)c1cccc(OC)c1` (stereo not drawn)?
CYP2C9 inh: 11.7; CYP2C9 act: 0.9; CYP2C19 inh: 14.6; CYP2C19 activ: 0.9

How did CCOC(=O)Cc1csc(NC(=O)c2cc3c(s2)CCCC3)n1 do in these assays?
CYP2C9 inh: 63.6*; CYP2C9 act: 0.4; CYP2C19 inh: 26.7; CYP2C19 activ: 0.7

What do the screens show for `CCn1c(SCC(=O)NCCOc2ccccc2)nc2ccccc2c1=O`?
CYP2C9 inh: 56.7*; CYP2C9 act: 0.4; CYP2C19 inh: 68.6*; CYP2C19 activ: 0.3

How did Cc1cc(C)c2c(=O)n(CC(=O)N3CCC(Cc4ccccc4)CC3)sc2n1 do in these assays?
CYP2C9 inh: 40.2; CYP2C9 act: 0.6; CYP2C19 inh: -3.1; CYP2C19 activ: 1

How did O=C(O)CSc1nnc(-c2ccccc2)o1 do in these assays?
CYP2C9 inh: 11.9; CYP2C9 act: 0.9; CYP2C19 inh: 9.6; CYP2C19 activ: 0.9

How did O=c1c2cnn(-c3ccccc3Cl)c2ncn1Cc1cccnc1 do in these assays?
CYP2C9 inh: 9.8; CYP2C9 act: 0.9; CYP2C19 inh: 53.0*; CYP2C19 activ: 0.5

How did N#Cc1c(NC(NC(=O)c2ccco2)C(=O)c2ccccc2)sc2c1CCCC2 (stereo not drawn) do in these assays?
CYP2C9 inh: 76.0*; CYP2C9 act: 0.2; CYP2C19 inh: 16.3; CYP2C19 activ: 0.8

How did Cc1ccc(C(NC(N)=O)c2ccccc2C)cc1 (stereo not drawn) do in these assays?
CYP2C9 inh: 48.8; CYP2C9 act: 0.5; CYP2C19 inh: 99.0*; CYP2C19 activ: 0

What do the screens show for `O=C(CN1CCCC1)Nc1ccccc1Cl`?
CYP2C9 inh: 18.4; CYP2C9 act: 0.8; CYP2C19 inh: 7.2; CYP2C19 activ: 0.9

How did CCOc1ccc(S(=O)(=O)Nc2nc3ccccc3nc2N2CCN(C)CC2)cc1 do in these assays?
CYP2C9 inh: 56.3*; CYP2C9 act: 0.4; CYP2C19 inh: 18.1; CYP2C19 activ: 0.8

How did COC(=O)c1c(F)c(F)c(N2CCOCC2)c(F)c1F do in these assays?
CYP2C9 inh: 6.3; CYP2C9 act: 0.9; CYP2C19 inh: 32.6; CYP2C19 activ: 0.7

How did CCOC(=O)COc1ccc(Br)cc1C1NC(=O)NC(C)=C1C(=O)NCc1ccccc1 (stereo not drawn) do in these assays?
CYP2C9 inh: 82.7*; CYP2C9 act: 0.2; CYP2C19 inh: -0.2; CYP2C19 activ: 1

What do the screens show for `COCCn1c(C)cc(C2=NNC(=Nc3ccccc3F)SC2)c1C`?
CYP2C9 inh: 38.4; CYP2C9 act: 0.6; CYP2C19 inh: 53.0*; CYP2C19 activ: 0.5

What do the screens show for `CCC(Sc1nc2ccc(C)cc2[nH]1)C(=O)O` (stereo not drawn)?
CYP2C9 inh: 7.6; CYP2C9 act: 0.9; CYP2C19 inh: 4.1; CYP2C19 activ: 1

Results for NC(=O)CSc1nc2cc3c(cc2c(=O)n1CCCC(=O)NCc1ccc2c(c1)OCO2)OCO3 ?
CYP2C9 inh: 74.1*; CYP2C9 act: 0.3; CYP2C19 inh: 6.8; CYP2C19 activ: 0.9

Results for CCN(CC)C(=O)c1sc(NC(=O)Cc2cccs2)c(C#N)c1C ?
CYP2C9 inh: 43.3; CYP2C9 act: 0.6; CYP2C19 inh: 33.1; CYP2C19 activ: 0.7

How did Cc1ccc(-c2nn(-c3ccccc3)cc2/C=C(\C#N)c2cccc(C#N)c2)o1 do in these assays?
CYP2C9 inh: 63.9*; CYP2C9 act: 0.4; CYP2C19 inh: 28.0; CYP2C19 activ: 0.7

What do the screens show for `CCN=C1SC(C(=O)Nc2cccc(OCC)c2)CC(=O)N1CC` (stereo not drawn)?
CYP2C9 inh: 4.2; CYP2C9 act: 1; CYP2C19 inh: 87.4*; CYP2C19 activ: 0.1

How did CCCCCCn1c(SCC(=O)OC)nc2c1c(=O)[nH]c(=O)n2C do in these assays?
CYP2C9 inh: 5.8; CYP2C9 act: 0.9; CYP2C19 inh: -6.0; CYP2C19 activ: 1.1

What do the screens show for `CCCSc1nnc(Cn2c(=O)sc3ccccc32)n1-c1ccccc1`?
CYP2C9 inh: 67.9*; CYP2C9 act: 0.3; CYP2C19 inh: 82.5*; CYP2C19 activ: 0.2

How did COc1ccc(NC(=O)c2ccc3c(c2)C(=O)N(Cc2cccnc2)C3=O)cc1 do in these assays?
CYP2C9 inh: 14.8; CYP2C9 act: 0.9; CYP2C19 inh: 0.4; CYP2C19 activ: 1

Results for CCN(CC)S(=O)(=O)c1cc([N+](=O)[O-])ccc1NNC(=O)Nc1ccc(Cl)c(Cl)c1 ?
CYP2C9 inh: 74.2*; CYP2C9 act: 0.3; CYP2C19 inh: 12.5; CYP2C19 activ: 0.9
